The panel holds about 83,000 compounds, 20% with a hit somewhere; the sample as a whole holds those more often.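 Each cell line was grown in a 96-well plate and treated with one concentration of compound for 48 hours. Values below 10 were considered active.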 Unmarked numbers belong to inactive results. Active and inactive are the calls of the source.

The subject of the experiment is DU-145 prostate. The experiment in a line: NCI-60 one-dose screen, 48 h (100 = growth as untreated, 0 = no growth, -100 = all killed). To be noted: 10 µM unless noted.
Turning to `Cc1ccc(Cl)cc1NC(=O)c1cc2ccccc2cc1O`, the growth is 7.76% (active).

As for `COc1ccc(NC(=O)CSc2nc(C)c(C(C)=O)n2-c2ccc([N+](=O)[O-])cc2)cc1`, the growth was 113%.

Take `O=C(NC(Cc1nnc2n(Cc3ccccc3)c(=O)c3c4c(sc3n12)CCCC4)c1ccc(Cl)cc1)c1ccccc1` (stereo not drawn): the growth was 96.7%.

With `COc1cc(C2CC(=O)Nc3c2c(C)nn3-c2nc3ccccc3[nH]2)c(OC)c(OC)c1OC` (stereo not drawn), the growth was 53.8%.

For the compound `Cn1c(-c2c(N)n(Cc3ccc(C(F)(F)F)cc3)c3nc(C#N)c(C#N)nc23)nc2ccccc21`, the growth is -4.79% (active).

`N#Cc1c(-c2ccccc2)cc(-c2ccc(Nc3nc(Nc4ccc(F)cc4)nc(Nc4ccc(F)cc4)n3)cc2)nc1N`: the growth is 106%.

Consider `Cc1c(O)cc(-c2cnc(N/N=C\c3ccc(Cl)cc3)s2)c(O)c1C`, for which the growth is 100%.

As for `COc1ccc2c(c1)O/C(=C\c1cccc(OCC(=O)Nc3nc4ccccc4s3)c1)C2=O`, the growth was 28.6%.

For the compound `Cn1c2c(c3ccc(Cl)c(Cl)c31)C(C#N)C1(CCNCC1)NC2=O` (stereo not drawn), the growth was 69.1%.

For `COc1ccc(C2=NN(C(=O)c3cc(OC)c(OC)c(OC)c3)C(c3ccc(Cl)cc3)C2)cc1OC` (stereo not drawn), the growth is 7.23% (active).

In the case of `CCN(CC)CCN1CC(O)=C(c2nc(-c3ccc(Cl)cc3)cs2)C1=N`, the growth is 66.4%.

For the compound `C=C(C)[C@@H]1CC=C2c3sc(-c4ccc(C)cc4)nc3C[C@@H](C)[C@]2(C)C1`, the growth is 114%.

With `COC(=O)c1c2c(c[n+]([O-])c1C)C(=O)C=CC2=O`, the growth was 74.1%.

For the compound `COc1ccc(NC(=O)CSc2nnc(-c3cc(-c4ccccc4)nc4ccccc34)n2-c2ccccc2)cc1`, the growth is 99.7%.

As for `COc1cc(C2CC(=O)Nc3c2c(C)nn3-c2nc3ccccc3[nH]2)cc2c1OCC(=O)N2` (stereo not drawn), the growth was 111%.

On to `Cc1cc(Cl)nc(NCc2cc(Nc3ccnc4cc(Cl)ccc34)ccc2F)n1`, for which the growth is 52.3%.

Regarding `COc1ccc2c(c1)[nH]c(=O)c1c3cccnc3cn21`, the growth was 9.39% (active).

`Cc1ccc(Cc2cnc(NC(=O)c3ccc4noc(-c5ccccc5)c4c3)s2)cc1`: the growth is 102%.

Turning to `CC1=CN2C(=O)C3C4=C(CCCC4)SC3N=C2CN1c1c(C)cccc1C` (stereo not drawn), the growth is 104%.

`Cc1ccc2[nH]c(=O)c3c(c2c1)OC(N)=C(C#N)C31c2cc(Br)ccc2-c2ccc(Br)cc21`: the growth is 29.1%.

Consider `CS(=O)(=O)c1ccc(Nc2nc(N[C@H]3CCCC[C@H]3N)nc3cc[nH]c(=O)c23)cc1`, for which the growth was 14.4%.

Consider `O=C(NCCCNc1cc(-c2cn(-c3ccccc3)nc2-c2cccc(O)c2)ccn1)c1cccc(O)c1`, for which the growth is 78.3%.

`COc1ccc(C(=O)COc2ccc(/C=C3\Oc4ccccc4C3=O)cc2)cc1`: the growth is 120%.

Turning to `Cc1ccc(C2SCC(=O)N2Cc2ccccc2)cc1` (stereo not drawn), the growth is 118%.

For `Cc1cccc(Cc2cnc(NC(=O)/C=C/c3ccco3)s2)c1`, the growth was 15.9%.

As for `CN(C)CCNc1nc2ccccc2c2c1c1c(n2Cc2ccccc2)-c2ccccc2C1=O`, the growth is -100% (active).

On to `Cc1occc1-c1n[nH]c(=S)n1N1C(=O)CSC1=S`, for which the growth is 108%.

On to `Cc1cccc(NC(=O)CSc2nc3ccccc3[nH]2)c1`, for which the growth was 107%.

Consider `Cc1ccccc1NC(=O)N/C(N)=N/c1nc(C)c(C)s1`, for which the growth is 11.2%.

With `NNC(=O)c1nc(N)n(-c2ccc(S(N)(=O)=O)cc2)n1`, the growth was 92.8%.

Regarding `COc1cc(CCC[P+](c2ccccc2)(c2ccccc2)c2ccccc2)cc2c1OCO2`, the growth is 48.2%.

Turning to `O=C1/C(=C2/C=Nc3ccccc32)N(O)c2ccccc21`, the growth was 73.7%.

Consider `COc1ccccc1N1C(=O)/C(=C/C2=Cc3ccccc3OC2)SC1=S`, for which the growth is 100%.

With `C=CCn1c(C)nc2cc(Nc3nc(Cl)nc4ccccc34)ccc21`, the growth is 105%.

Consider `COc1cc(/C=C/C(=O)c2c(C)nc3ccccc3c2C)ccc1OCCCN1CCN(C(=O)c2ccco2)CC1`, for which the growth is 91.4%.

Turning to `Cn1cc(-c2csc(-c3ccccc3)n2)c2cccnc21`, the growth is -61.4% [100 µM] (active).

On to `N=C(N)c1ccc(-c2ccc(-c3cncc4ccccc34)s2)s1`, for which the growth is -90% (active).

In the case of `CC(C)CC(NC(=O)CN(Cc1ccccc1)S(C)(=O)=O)C(=O)O` (stereo not drawn), the growth is 104%.

These data come from PubChem BioAssay (NCI).
